Binding signal data for eight sequences are collected here from article PMC11006913.

Common to all, as to experiment: PBM; 200 nM protein, PBS
Common to all, as to settings: dsDNA, one strand shown

Assay [1] addresses HOXA7 (Homo sapiens, UniProt P31268 116-202).
For assay [2], the target named is T1, PAX4 (Homo sapiens, UniProt O43316 9-242, R200K).
T1 sequence: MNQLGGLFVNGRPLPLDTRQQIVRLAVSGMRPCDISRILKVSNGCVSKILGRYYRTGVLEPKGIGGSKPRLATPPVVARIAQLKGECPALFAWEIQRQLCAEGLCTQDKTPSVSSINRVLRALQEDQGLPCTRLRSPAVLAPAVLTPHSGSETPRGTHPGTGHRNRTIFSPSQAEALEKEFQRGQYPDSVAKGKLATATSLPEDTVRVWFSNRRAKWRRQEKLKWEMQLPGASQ

The target in assay [3] is T2, PAX4 (Homo sapiens, UniProt O43316 9-242).
T2 sequence: T1 sequence with K192R

Assay [4] addresses T3, PAX4 (Homo sapiens, UniProt O43316 9-242, R200Q).
T3 sequence: T1 sequence with K192Q

For assay [5], the target named is T4, PAX4 (Homo sapiens, UniProt O43316 9-242, F177V).
T4 sequence: T1 sequence with F169V, K192R

The target in assay [6] is T5, PAX4 (Homo sapiens, UniProt O43316 9-242, F177Y).
T5 sequence: T1 sequence with F169Y, K192R

Assay [7] addresses T6, PAX4 (Homo sapiens, UniProt O43316 9-242, R227W).
T6 sequence: T1 sequence with K192R, R219W

The target of assay [8] is HOXA7 (Homo sapiens, UniProt P31268 116-202, W177C).
Assay [9] deals with ALX3 (Homo sapiens, UniProt O95076 139-225, N203Q).
In the next assay the target is MSX2 (Homo sapiens, UniProt P35548 130-214).
Assay [10] concerns the target ALX3 (Homo sapiens, UniProt O95076 139-225).
The target of assay [11] is ALX3 (Homo sapiens, UniProt O95076 139-225, L168V).
The target of assay [12] is ALX3 (Homo sapiens, UniProt O95076 139-225, N203S).
For a further assay, the target named is T7, VENTX (Homo sapiens, UniProt O95231 78-163, Y115F).
T7 sequence: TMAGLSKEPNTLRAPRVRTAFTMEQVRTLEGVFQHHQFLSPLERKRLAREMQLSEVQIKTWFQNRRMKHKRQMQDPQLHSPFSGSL

The target of assay [13] is HOXA2 (Homo sapiens, UniProt O43364 129-215, R185T).
Another assay has as its target HOXA4 (Homo sapiens, UniProt Q00056 201-287, W262F).
Assay [14] addresses HOXA2 (Homo sapiens, UniProt O43364 129-215, R185K).
The target in assay [15] is HOXA2 (Homo sapiens, UniProt O43364 129-215, Y150S).
Assay [16] deals with HOXA2 (Homo sapiens, UniProt O43364 129-215).

Numbering of substitutions follows the chain as printed.

Chain of ALX3 (Homo sapiens, UniProt O95076 139-225, N203Q) (O95076 139-225 N203Q): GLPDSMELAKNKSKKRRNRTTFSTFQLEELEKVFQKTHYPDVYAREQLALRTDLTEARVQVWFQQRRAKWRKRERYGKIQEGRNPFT
Chain of MSX2 (P35548 130-214): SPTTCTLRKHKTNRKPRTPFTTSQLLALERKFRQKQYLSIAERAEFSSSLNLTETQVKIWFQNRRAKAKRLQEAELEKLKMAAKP
Chain of ALX3 (Homo sapiens, UniProt O95076 139-225) (O95076 139-225): as the sequence (O95076 139-225 N203Q) above, with Q65N counted along it
Chain of ALX3 (Homo sapiens, UniProt O95076 139-225, N203S) (O95076 139-225 N203S): as the sequence (O95076 139-225 N203Q) above, with Q65S counted along it
Chain of ALX3 (Homo sapiens, UniProt O95076 139-225, L168V) (O95076 139-225 L168V): as the sequence (O95076 139-225 N203Q) above, with L30V, Q65N counted along it
Chain of HOXA7 (Homo sapiens, UniProt P31268 116-202) (P31268 116-202): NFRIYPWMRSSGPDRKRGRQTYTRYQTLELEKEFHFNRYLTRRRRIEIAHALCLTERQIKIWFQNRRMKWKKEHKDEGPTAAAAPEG
Chain of HOXA4 (Q00056 201-287 W262F): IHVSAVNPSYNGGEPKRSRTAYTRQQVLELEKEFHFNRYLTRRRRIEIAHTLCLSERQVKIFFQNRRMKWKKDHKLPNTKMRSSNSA
Chain of HOXA2 (Homo sapiens, UniProt O43364 129-215, R185T) (O43364 129-215 R185T): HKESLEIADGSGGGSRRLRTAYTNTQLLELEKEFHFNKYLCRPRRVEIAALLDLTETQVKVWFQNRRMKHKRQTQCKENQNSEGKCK
Chain of HOXA7 (Homo sapiens, UniProt P31268 116-202, W177C) (P31268 116-202 W177C): as the sequence (P31268 116-202) above, with W62C counted along it
Chain of HOXA2 (Homo sapiens, UniProt O43364 129-215, R185K) (O43364 129-215 R185K): as the sequence (O43364 129-215 R185T) above, with T57K counted along it
Chain of HOXA2 (Homo sapiens, UniProt O43364 129-215) (O43364 129-215): as the sequence (O43364 129-215 R185T) above, with T57R counted along it
Chain of HOXA2 (Homo sapiens, UniProt O43364 129-215, Y150S) (O43364 129-215 Y150S): as the sequence (O43364 129-215 R185T) above, with Y22S, T57R counted along it

Take ATTAATGC: the binding signal is 11 upbm affinity estimate (log intensity, higher = more binding, comparable within an allelic series) with HOXA7 [1]; 11.7 upbm affinity estimate (log intensity, higher = more binding, comparable within an allelic series) in the assay with PAX4 [2]; 12.1 upbm affinity estimate (log intensity, higher = more binding, comparable within an allelic series) with PAX4 [3]; 11.7 upbm affinity estimate (log intensity, higher = more binding, comparable within an allelic series) with PAX4 [4]; 10.4 upbm affinity estimate (log intensity, higher = more binding, comparable within an allelic series) with PAX4 [5]; 11 upbm affinity estimate (log intensity, higher = more binding, comparable within an allelic series) with PAX4 [6]. For the same sequence, the binding signal was 10.9 upbm affinity estimate (log intensity, higher = more binding, comparable within an allelic series) in the assay with PAX4 [7] and 8.84 upbm affinity estimate (log intensity, higher = more binding, comparable within an allelic series) with HOXA7 [8].

Regarding CCAATTAC, the binding signal with ALX3 [9] is 8.39 upbm affinity estimate (log intensity, higher = more binding, comparable within an allelic series); in the assay with MSX2, 13.9 upbm affinity estimate (log intensity, higher = more binding, comparable within an allelic series); with ALX3 [10], 12.5 upbm affinity estimate (log intensity, higher = more binding, comparable within an allelic series); with ALX3 [11] it was 9.97 upbm affinity estimate (log intensity, higher = more binding, comparable within an allelic series); with ALX3 [12], 8.51 upbm affinity estimate (log intensity, higher = more binding, comparable within an allelic series).

On to CAATTACA, for which the binding signal in the assay with MSX2 was 13.7 upbm affinity estimate (log intensity, higher = more binding, comparable within an allelic series).

As for AATTAAGC, the binding signal is 11.7 upbm affinity estimate (log intensity, higher = more binding, comparable within an allelic series) with PAX4 [2]; 11.5 upbm affinity estimate (log intensity, higher = more binding, comparable within an allelic series) with VENTX; 12.2 upbm affinity estimate (log intensity, higher = more binding, comparable within an allelic series) with PAX4 [3]; 12.5 upbm affinity estimate (log intensity, higher = more binding, comparable within an allelic series) with HOXA2 [13]; 8.44 upbm affinity estimate (log intensity, higher = more binding, comparable within an allelic series) with ALX3 [9]; 12 upbm affinity estimate (log intensity, higher = more binding, comparable within an allelic series) in the assay with PAX4 [4]. The binding signal with PAX4 [5] was 10.5 upbm affinity estimate (log intensity, higher = more binding, comparable within an allelic series); with ALX3 [10] it was 12.4 upbm affinity estimate (log intensity, higher = more binding, comparable within an allelic series); with PAX4 [6], 11 upbm affinity estimate (log intensity, higher = more binding, comparable within an allelic series); in the assay with ALX3 [11], 9.92 upbm affinity estimate (log intensity, higher = more binding, comparable within an allelic series); with PAX4 [7], 10.9 upbm affinity estimate (log intensity, higher = more binding, comparable within an allelic series); with HOXA4 it was 11.5 upbm affinity estimate (log intensity, higher = more binding, comparable within an allelic series). Also, the binding signal in the assay with ALX3 [12] is 8.49 upbm affinity estimate (log intensity, higher = more binding, comparable within an allelic series).

Consider CCCAGGCG, for which the binding signal with HOXA2 [13] was 7.06 upbm affinity estimate (log intensity, higher = more binding, comparable within an allelic series); with HOXA2 [14], 10.1 upbm affinity estimate (log intensity, higher = more binding, comparable within an allelic series); with HOXA2 [15], 10.5 upbm affinity estimate (log intensity, higher = more binding, comparable within an allelic series); with HOXA2 [16], 7.13 upbm affinity estimate (log intensity, higher = more binding, comparable within an allelic series).

As to AATTAAAT, the binding signal is 11.8 upbm affinity estimate (log intensity, higher = more binding, comparable within an allelic series) in the assay with PAX4 [2]; 12.3 upbm affinity estimate (log intensity, higher = more binding, comparable within an allelic series) with PAX4 [3]; 8.52 upbm affinity estimate (log intensity, higher = more binding, comparable within an allelic series) with ALX3 [9]; 12.2 upbm affinity estimate (log intensity, higher = more binding, comparable within an allelic series) with PAX4 [4]; 10.8 upbm affinity estimate (log intensity, higher = more binding, comparable within an allelic series) with PAX4 [5]; 13.6 upbm affinity estimate (log intensity, higher = more binding, comparable within an allelic series) with MSX2. The binding signal with ALX3 [10] was 12.5 upbm affinity estimate (log intensity, higher = more binding, comparable within an allelic series); in the assay with PAX4 [6], 11.3 upbm affinity estimate (log intensity, higher = more binding, comparable within an allelic series); in the assay with ALX3 [11], 10.2 upbm affinity estimate (log intensity, higher = more binding, comparable within an allelic series); with PAX4 [7], 11.1 upbm affinity estimate (log intensity, higher = more binding, comparable within an allelic series); with HOXA4, 11.4 upbm affinity estimate (log intensity, higher = more binding, comparable within an allelic series); in the assay with ALX3 [12], 8.68 upbm affinity estimate (log intensity, higher = more binding, comparable within an allelic series).

AATTAGAT: the binding signal with PAX4 [2] is 11.7 upbm affinity estimate (log intensity, higher = more binding, comparable within an allelic series); with PAX4 [3], 12.2 upbm affinity estimate (log intensity, higher = more binding, comparable within an allelic series); with ALX3 [9] it was 8.42 upbm affinity estimate (log intensity, higher = more binding, comparable within an allelic series); with PAX4 [4], 12 upbm affinity estimate (log intensity, higher = more binding, comparable within an allelic series); in the assay with PAX4 [5], 10.6 upbm affinity estimate (log intensity, higher = more binding, comparable within an allelic series); with ALX3 [10] it was 12.4 upbm affinity estimate (log intensity, higher = more binding, comparable within an allelic series). For the same sequence, the binding signal was 10.9 upbm affinity estimate (log intensity, higher = more binding, comparable within an allelic series) in the assay with PAX4 [6]; 9.67 upbm affinity estimate (log intensity, higher = more binding, comparable within an allelic series) with ALX3 [11]; 10.9 upbm affinity estimate (log intensity, higher = more binding, comparable within an allelic series) with PAX4 [7]; 8.49 upbm affinity estimate (log intensity, higher = more binding, comparable within an allelic series) with ALX3 [12].

As to GACAATTA, the binding signal is 11.2 upbm affinity estimate (log intensity, higher = more binding, comparable within an allelic series) with HOXA7 [1]; 13.8 upbm affinity estimate (log intensity, higher = more binding, comparable within an allelic series) with MSX2; 8.85 upbm affinity estimate (log intensity, higher = more binding, comparable within an allelic series) in the assay with HOXA7 [8].
